About 4,200 (1.2%) of roughly 340,000 compounds were called active.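 Rule for the calls: active = inhibition above the mean of all tested compounds plus 3 SD (cut at about 24% in these data); inactive = the rest.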 The sample as a whole holds a higher share of actives than the screen did.

In the assay the target is Platelet-activating factor acetylhydrolase IB subunit alpha2 (Homo sapiens) (UniProt P68402). Description: PAFAH1B2 enzyme inhibitors, primary screen, biochemical, fluorescence polarization, human (AID 492953).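 Note: 0% = enzyme with DMSO and 100% = wells lacking PAFAH1B2.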 The conditions noted are these: recombinant PAFAH1B2, FP-rhodamine activity probe, at 3.39 µM, stronger effect = higher value.
Chain of Platelet-activating factor acetylhydrolase IB subunit alpha2 (Homo sapiens) (P68402 whole entry, looked up): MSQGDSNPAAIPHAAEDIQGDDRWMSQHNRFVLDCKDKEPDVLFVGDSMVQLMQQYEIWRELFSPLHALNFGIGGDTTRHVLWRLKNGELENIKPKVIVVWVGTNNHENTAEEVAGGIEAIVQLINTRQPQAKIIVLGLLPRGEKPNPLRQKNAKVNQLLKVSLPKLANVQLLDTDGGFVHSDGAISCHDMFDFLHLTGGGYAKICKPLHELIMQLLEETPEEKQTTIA
With `CCCCCCN=C(CC)c1c(O)n(CCCC)c(=O)[nH]c1=O`, the inhibition is 5.01% (inactive).

As for `Cc1cccc(OP(=O)(Oc2cccc(C)c2)OC(c2ccccc2)C(F)(F)F)c1` (stereo not given), the inhibition is 10.7% (inactive).

On to `c1ccc(CCN2CCC3(CC2)OCCO3)cc1`, for which the inhibition was 3.22% (inactive).

Consider `O=C1N=c2ccccc2=C/C1=C\c1c(O)[nH]c(=S)[nH]c1=O`, for which the inhibition was 3.53% (inactive).

Turning to `O=C(OCCN1CCOCC1)C1(c2ccccc2)CCCC1`, the inhibition is 36.1% (active).

For the molecule `CCCCCn1c(=O)c(C(=O)Nc2c(C)n(C)n(-c3ccccc3)c2=O)c(O)c2ccccc21`, the inhibition was -3.03% (inactive).

As to `O=C(N/N=C/c1c(O)n(Cc2ccccc2)c(=O)[nH]c1=O)c1ccccc1`, the inhibition was 18.9% (inactive).

As to `CCOC(=O)C1(c2ccccc2)CCN(CC(O)c2ccc(NC(C)=O)cc2)CC1` (stereo not given), the inhibition was 0.73% (inactive).

For the molecule `CNC(=O)O/N=C(\N)Cc1csc2ccccc12`, the inhibition was 7.09% (inactive).

For `CN(C)CC1CCCCC1OC(=O)c1ccc(Cl)c(Cl)c1` (stereo not given), the inhibition is -0.45% (inactive).

For `CC1=CC(=Cc2sc3ccccc3[n+]2C)C=C(C)O1`, the inhibition is -0.8% (inactive).

For the molecule `N[C@@H](Cc1c[nH]c2ccccc12)c1nnc(SCc2c(F)cccc2Cl)o1`, the inhibition is 3.92% (inactive).

With `CCC(C)(O)C(=O)OC1C(=O)OC2CC3C(C)=CC(=O)C(O)C3(C)C3C4(O)OCC23C1C(C)C4O` (stereo not given), the inhibition is -0.05% (inactive).

Regarding `CN(C)CC1Oc2ccccc2OC1(O)c1ccccc1` (stereo not given), the inhibition is 0.51% (inactive).

Take `Cc1ccc(Cn2c(C)c3cnn(CC(=O)N4CCC5(CC4)OCCO5)c(=O)c3c2C)cc1`: the inhibition is 4.99% (inactive).

Regarding `O=C(CSC1c2ccccc2-c2ccccc21)N/N=C/c1ccccc1`, the inhibition was 8.06% (inactive).

Consider `Nc1ccc(C(=O)N/N=C2/CN3CCC2CC3)cc1`, for which the inhibition was -0.84% (inactive).

For `Cc1ccc(N(C)C(=O)Oc2cccc3ccc(C)nc23)cc1`, the inhibition is 2.03% (inactive).

Regarding `CC/C(=N\NC(=O)c1ccccc1O)c1c(O)n(Cc2ccccc2)c(=O)[nH]c1=O`, the inhibition was 26.1% (active).

With `O=c1[nH]c(O)c(C=Nc2cc(F)cc(F)c2)c(=O)[nH]1`, the inhibition was -5.42% (inactive).

As for `Cc1ccc2c(c1)=C/C(=C\c1c(O)[nH]c(=O)[nH]c1=O)C(=O)N=2`, the inhibition is 24.9% (active).

On to `CC(C)(C)c1ccc(CN2C(=O)CN=C(c3ccccc3)c3ccccc32)cc1`, for which the inhibition is 88% (active).

Consider `CNC(=O)O/N=C(\N)Cc1csc2ccc(Cl)cc12`, for which the inhibition is 71.7% (active).

For the molecule `CCC(=NCc1ccco1)c1c(O)n(Cc2ccccc2)c(=O)[nH]c1=O`, the inhibition is 3.82% (inactive).

As to `O=C(NCC(c1cccnc1)N1CCN(c2ccccc2)CC1)Oc1ccccc1` (stereo not given), the inhibition is 4.28% (inactive).

For orientation: inhibition means the change of the read-out against control, counted positive when it falls.

For the origin of these results see PubChem BioAssay AID492953 (The Scripps Research Institute Molecular Screening Center, 2010).
